Consider 5 compounds from PubChem BioAssay.

Each structure is given as a SMILES string. Calls of active or inactive are those of the source. Unless noted, how the calls were made is not given here.

The nature of experiment [1]: compounds binding Alexa647 anti-His antibody – biochemical, small-molecule microarray, 635 nm fluorescence, artefact control for SMM control protein annotation, primary screen (AID 1128).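 Further: score merges feature fluorescence with signal-to-noise for each printed compound spot.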 The note with it: higher = more signal.
The test system of experiment [2] is Human papillomavirus type 1a E7 protein (residues 1-88). Description: HPV1a E7 small-molecule binders, primary screen, biochemical, small-molecule microarray, residues 1-88, 635 nm (AID 1129). The settings on record: small-molecule microarray binding, fluorescence 635 nm; higher = more signal.
Experiment [3] addresses Focal adhesion kinase 1 (Homo sapiens) (UniProt Q05397). Put plainly: PTK2 protein binding on printed compound slides – biochemical, small-molecule microarray, 635/667 nm fluorescence, BSA, DTT, primary screen (AID 1130).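 Further: composite of spot emission at 667 nm and signal to noise over triplicate slides.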 The note with it: 635 nm fluorescence, higher = more signal.
In experiment [4] the test system is Fibrinogen (Alexa647-labelled). Description: Alexa647-fibrinogen binding to printed small molecules – biochemical, small-molecule microarray, 635/667 nm fluorescence, artefact control for SMM control-protein annotation, profiling panel (AID 1131).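 Further: z-score merges 667 nm fluorescence with per-spot signal-to-noise over triplicate slides.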 The note with it: fibrinogen-A647 binding fluorescence, higher = more signal.
Experiment [5] deals with Follistatin (Homo sapiens) (UniProt P19883). Description: FST protein binding to printed compounds – biochemical, small-molecule microarray, 635/667 nm fluorescence, primary screen (AID 1132). The note with it: 635 nm fluorescence, higher = more signal.
Sequence of Follistatin (Homo sapiens) (P19883 whole entry, looked up): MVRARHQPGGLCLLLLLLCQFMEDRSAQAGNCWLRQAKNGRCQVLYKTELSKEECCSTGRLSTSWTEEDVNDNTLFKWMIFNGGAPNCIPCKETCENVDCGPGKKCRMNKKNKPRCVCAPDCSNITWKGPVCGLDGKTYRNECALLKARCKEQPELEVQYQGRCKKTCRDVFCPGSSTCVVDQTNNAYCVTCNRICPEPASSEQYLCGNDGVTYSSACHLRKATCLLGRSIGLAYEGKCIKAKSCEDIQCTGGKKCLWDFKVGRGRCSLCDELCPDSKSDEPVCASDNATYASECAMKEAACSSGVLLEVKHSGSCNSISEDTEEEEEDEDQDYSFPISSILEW
Experiment [6] concerns the target Fibroblast growth factor 2 (Homo sapiens) (UniProt P09038). Put plainly: basic fibroblast growth factor binding to printed compounds – biochemical, small-molecule microarray, 635/667 nm fluorescence, primary screen (AID 1133). The settings on record: FGF2, fluorescence 635/667, higher = more signal.
Experiment [7] can be described thus: JC-1 mitochondrial potential readout, lung cancer cells – cell-based, A549, JC-1 fluorescence, basal, 24 h, 100 nL, profiling panel (AID 1138).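 Further: A549 lung adenocarcinoma cells under basal conditions with no added stimulus; test concentration not given here.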 The settings on record: higher = more signal.
The test system of experiment [8] is Lefty1. Put plainly: Lefty1 protein binding to printed compounds – biochemical, small-molecule microarray, 635/667 nm fluorescence, primary screen (AID 1139). The settings on record: fluorescence 635/667, higher = more signal.
Experiment [9] deals with wheat germ agglutinin (Triticum aestivum), Alexa647-labelled. Put plainly: Alexa647-WGA lectin binding to printed small molecules – biochemical, small-molecule microarray, 635/667 nm fluorescence, artefact control for SMM control-protein annotation, profiling panel (AID 1140).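 Further: score merges 667 nm feature emission with signal to noise over triplicate slides.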 The settings on record: WGA-A647 binding, 635 nm fluorescence, higher = more signal.
Experiment [10] addresses Luciferin 4-monooxygenase (Photinus pyralis) (UniProt P08659). Description: inhibition of purified Photinus pyralis luciferase – biochemical, luminescence, purified enzyme, 2006 set, primary screen (AID 1141).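 Further: cell-free assay with purified firefly luciferase at 100 ng per well in PBS; test concentration not given here.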 The settings on record: purified firefly luciferase, SteadyGlo luminescence, 30 min; higher = more signal, called active from +8 up or from −8 down.
Experiment [11] has as its system Wnt5a (protein binding on small-molecule microarray). Description: small molecules binding Wnt5a protein – biophysical, small-molecule microarray, 635/667 nm fluorescence, primary screen (AID 1142).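 Further: fluorescence read at 667 nm with signal to noise per printed feature.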 The settings on record: 635 nm fluorescence, higher = more signal.
The nature of experiment [12]: ATP-based viability of Huh7 replicon cells – cell-based, CellTiter-Glo luminescence, basal, 48 h, cytotoxicity control for HCV replication inhibitor project, primary screen (AID 1143).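 Further: Huh7 hepatoma cells carrying a hepatitis C replication reporter with no stimulus; test concentration not given here.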 The settings on record: higher = more signal, called active from +8 up or from −8 down.
A short description of experiment [13]: Pseudomonas biofilm growth suppression – PAO1 strain, BacTiter-Glo luminescence, LB-PBS, primary screen (AID 1144). The settings on record: P. aeruginosa PAO1 biofilm, 12 h, higher = more signal.
Experiment [14] is described as follows: basal CRE-LacZ reporter activity in PC12 – cell-based, unstimulated, primary screen (AID 1145). The note with it: no forskolin, luminescence, 4.5 h, higher = more signal, called active from +8 up or from −8 down.
Experiment [15] is described as follows: forskolin-driven CRE-LacZ activity in PC12 – cell-based, CRE-LacZ reporter, forskolin-stimulated, primary screen (AID 1146).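 Further: PC12 cells with 6xCRE LacZ reporter stimulated by forskolin 10 µM; beta-galactosidase reporter signal reflecting CREB driven transcription.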 The settings on record: luminescence, 4.5 h, higher = more signal, called active from +8 up or from −8 down.
The target in experiment [16] is Streptavidin (Streptomyces avidinii) (UniProt P22629). Put plainly: compounds binding control protein streptavidin – biophysical, small-molecule microarray, 635/667 nm fluorescence, artefact control for SMM compound annotation, primary screen (AID 1147).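 Further: signal reflects streptavidin binding to arrayed compounds as a control protein.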 The settings on record: higher = more signal.
Sequence of Streptavidin (Streptomyces avidinii) (P22629 whole entry, looked up): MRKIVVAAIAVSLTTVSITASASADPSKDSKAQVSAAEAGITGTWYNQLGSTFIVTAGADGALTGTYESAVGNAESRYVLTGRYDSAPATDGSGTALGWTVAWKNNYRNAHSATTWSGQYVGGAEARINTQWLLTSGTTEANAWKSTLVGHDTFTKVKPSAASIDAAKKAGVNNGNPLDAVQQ
The nature of experiment [17]: probe aInhba binding on compound microarray – biochemical, small-molecule microarray, 635/667 nm fluorescence, primary screen (AID 1148).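 Further: score merges 667nm spot fluorescence with signal-to-noise for antibody binding to printed compounds.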 The settings on record: higher = more signal.
Experiment [18] has as its target Torsin-1A (Homo sapiens) (UniProt O14656). Description: TOR1A wild-type binding on microarray – cell lysate, small-molecule microarray, lysate, 635/667 nm, primary screen (AID 1149). The settings on record: COS7 hTOR1A-WT lysate, 635 nm fluorescence, higher = more signal.
For experiment [19] the target is unchanged. Put plainly: torsin A mutant lysate binding on microarrays – cell lysate, small-molecule microarray, COS7 lysate, 635/667 nm fluorescence, primary screen (AID 1150).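 Further: score pools 667 nm emission and signal to noise measuring lysate protein binding.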 The note with it: COS7 hTOR1A mutant lysate, 635 nm fluorescence, higher = more signal.
Experiment [20] relates to Sonic hedgehog protein (Shh). Put plainly: Sonic hedgehog microarray binding compounds – biochemical, small-molecule microarray, 635/667 nm fluorescence, primary screen (AID 1151).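 Further: Shh protein binding to compounds spotted on small-molecule microarray slides; score combines spot fluorescence intensity with signal-to-noise across triplicate slides.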 The note with it: 635 nm fluorescence, higher = more signal.

Sequence of Focal adhesion kinase 1 (Homo sapiens) (Q05397 whole entry, looked up): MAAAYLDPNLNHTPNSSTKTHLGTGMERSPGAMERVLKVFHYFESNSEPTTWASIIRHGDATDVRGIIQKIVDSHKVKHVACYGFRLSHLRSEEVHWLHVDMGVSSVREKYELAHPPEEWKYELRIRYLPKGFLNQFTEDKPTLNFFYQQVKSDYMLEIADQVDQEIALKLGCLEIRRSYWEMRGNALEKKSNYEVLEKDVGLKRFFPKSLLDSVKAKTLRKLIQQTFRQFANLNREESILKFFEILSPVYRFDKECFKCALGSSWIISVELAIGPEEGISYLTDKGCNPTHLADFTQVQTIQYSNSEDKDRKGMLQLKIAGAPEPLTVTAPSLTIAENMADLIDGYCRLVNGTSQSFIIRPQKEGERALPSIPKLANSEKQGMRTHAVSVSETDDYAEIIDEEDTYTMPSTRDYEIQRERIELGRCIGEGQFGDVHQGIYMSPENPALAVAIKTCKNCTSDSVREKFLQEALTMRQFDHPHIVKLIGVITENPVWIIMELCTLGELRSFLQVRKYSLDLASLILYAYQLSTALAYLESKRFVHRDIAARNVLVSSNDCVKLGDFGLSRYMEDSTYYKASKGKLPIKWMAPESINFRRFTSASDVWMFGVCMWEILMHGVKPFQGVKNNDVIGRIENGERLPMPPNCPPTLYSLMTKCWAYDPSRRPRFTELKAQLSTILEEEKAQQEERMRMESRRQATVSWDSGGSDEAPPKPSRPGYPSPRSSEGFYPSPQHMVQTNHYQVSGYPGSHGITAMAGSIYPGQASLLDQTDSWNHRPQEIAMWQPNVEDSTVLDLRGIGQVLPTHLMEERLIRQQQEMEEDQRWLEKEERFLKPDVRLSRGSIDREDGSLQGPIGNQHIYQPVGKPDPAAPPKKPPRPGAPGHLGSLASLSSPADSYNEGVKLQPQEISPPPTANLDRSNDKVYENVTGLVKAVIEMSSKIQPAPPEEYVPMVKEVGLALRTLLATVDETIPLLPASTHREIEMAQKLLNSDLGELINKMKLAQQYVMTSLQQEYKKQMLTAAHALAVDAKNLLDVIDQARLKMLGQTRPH
Sequence of Torsin-1A (Homo sapiens) (O14656 whole entry, looked up): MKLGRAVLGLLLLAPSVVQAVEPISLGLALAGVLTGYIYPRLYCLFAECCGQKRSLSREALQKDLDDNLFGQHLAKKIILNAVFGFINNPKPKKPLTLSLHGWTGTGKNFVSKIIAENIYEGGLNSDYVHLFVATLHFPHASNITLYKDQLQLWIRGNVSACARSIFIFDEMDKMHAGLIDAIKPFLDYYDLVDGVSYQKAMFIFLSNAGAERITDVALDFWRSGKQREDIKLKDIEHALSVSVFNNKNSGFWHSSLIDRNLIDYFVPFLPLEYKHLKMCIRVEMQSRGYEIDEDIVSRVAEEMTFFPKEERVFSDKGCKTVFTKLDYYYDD
Sequence of Fibroblast growth factor 2 (Homo sapiens) (P09038 whole entry, looked up): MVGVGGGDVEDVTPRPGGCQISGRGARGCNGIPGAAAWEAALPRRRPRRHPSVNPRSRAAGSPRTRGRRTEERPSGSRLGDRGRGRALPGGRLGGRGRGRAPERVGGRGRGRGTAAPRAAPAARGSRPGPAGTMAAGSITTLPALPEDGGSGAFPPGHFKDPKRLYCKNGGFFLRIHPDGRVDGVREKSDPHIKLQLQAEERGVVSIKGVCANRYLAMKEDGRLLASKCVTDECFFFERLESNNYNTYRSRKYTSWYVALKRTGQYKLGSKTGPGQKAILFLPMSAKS
Sequence of Luciferin 4-monooxygenase (Photinus pyralis) (P08659 whole entry, looked up): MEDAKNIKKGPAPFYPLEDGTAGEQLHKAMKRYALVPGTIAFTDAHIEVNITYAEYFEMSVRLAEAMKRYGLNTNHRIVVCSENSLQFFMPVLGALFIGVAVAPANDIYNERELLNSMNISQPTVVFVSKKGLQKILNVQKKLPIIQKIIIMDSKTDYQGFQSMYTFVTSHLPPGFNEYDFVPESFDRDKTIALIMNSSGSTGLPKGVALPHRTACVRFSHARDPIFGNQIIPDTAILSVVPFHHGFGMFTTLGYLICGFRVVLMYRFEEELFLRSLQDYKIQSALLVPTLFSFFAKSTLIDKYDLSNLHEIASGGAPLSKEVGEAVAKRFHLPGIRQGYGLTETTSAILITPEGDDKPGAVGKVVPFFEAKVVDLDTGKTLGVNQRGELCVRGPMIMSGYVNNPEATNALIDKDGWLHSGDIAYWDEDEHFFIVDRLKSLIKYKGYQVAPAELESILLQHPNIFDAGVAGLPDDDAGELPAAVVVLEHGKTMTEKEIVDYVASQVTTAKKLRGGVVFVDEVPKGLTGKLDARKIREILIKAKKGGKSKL

Consider `CC#CC(=O)Oc1ccccc1C=CC(=O)OCC`, for which the composite z-score in [1] was 0.259; in experiment [2] it was 0.69; in experiment [3], -0.0142; in experiment [4], -0.0002; in experiment [5] it was 0.036; in [6], 0.524. In addition, the composite z-score in [8] was 0.51; in [9], 0.0601; in experiment [11], -0.0407; in experiment [16], 0.066; in [17], -0.206; in [18] it was -0.402. Further, the composite z-score in [19] was 0.222; in experiment [20], 0.0449. Also, the z-score in [7] was -1.04; in experiment [10] it was 1.51 (inactive); in experiment [12] it was -1.99 (inactive); in experiment [13], -1.69 (inactive); in [14], -0.0696 (inactive); in [15], 1.7 (inactive).
With `O=C(NCCN1CCOCC1)C1N=C(c2ccc(OCCCO)cc2)N(c2ccccc2)O1` (stereo not given), the composite z-score in experiment [1] amounted to 1.22; in experiment [2] it was 1.29; in [3], 0.124; in [4] it was 0.545; in experiment [5] it was 1.52; in [6], 1.58. In addition, the composite z-score worked out at 0.813 in experiment [8]; 0.61 in experiment [9]; 0.889 in [11]; 0.284 in experiment [16]; 0.0219 in experiment [17]; 1.86 in experiment [18]. Also, the composite z-score in [19] worked out at 2.3; in [20], 1.42. Also, the z-score was 1.23 in experiment [7]; -8.16 (active) in experiment [10]; 0.213 (inactive) in experiment [12]; 1.27 (inactive) in [13]; 1.78 (inactive) in [14]; 0.552 (inactive) in experiment [15].
With `COCC(=C=CC[C@@H](O)c1cccc(OCCO)c1)C[C@@H](O)c1ccccn1`, the composite z-score in experiment [1] was -0.252; in experiment [2], 0.467; in [3], -0.32; in experiment [4] it was 0.263; in experiment [5], 0.868; in [6] it was 0.392. For the same compound, the composite z-score in [8] is 1.24; in [9], 0.0688; in experiment [11] it was 0.0068; in experiment [16], -0.229; in experiment [17] it was -0.0403; in experiment [18], 0.839. The composite z-score in experiment [19] was found to be 0.344; in experiment [20], 1.29. Moreover, the z-score was 1.53 in experiment [7]; -1.16 (inactive) in [10]; 0.0726 (inactive) in experiment [12]; 0.786 (inactive) in experiment [13]; 0.378 (inactive) in experiment [14]; -1.16 (inactive) in experiment [15].
Take `CC(C)C[C@@H]1NC(=O)[C@@H]2C[C@H](C(=O)NCc3ccc(F)cc3)[C@H](c3cccc(OCCO)c3)N2C1=O`: the composite z-score was 2.05 in experiment [1]; 0.135 in experiment [2]; 0.379 in experiment [3]; -0.373 in experiment [4]; 1.47 in [5]; 1.46 in [6]. The composite z-score in experiment [8] was 0.616; in [9], -0.129; in [11], 1.9; in experiment [16], -0.443; in experiment [17] it was 0.286; in experiment [18] it was 0.265. The composite z-score in experiment [19] was 1.3; in [20] it was 1.75. Also, the z-score in experiment [7] was 1.87; in [10] it was -0.976 (inactive); in experiment [12] it was -0.119 (inactive); in experiment [13], -1.53 (inactive); in experiment [14] it was 0.826 (inactive); in experiment [15], -0.798 (inactive).
As for `O=C1N[C@@H](Cc2ccccc2)C(=O)N2[C@@H]1C[C@@H](C(=O)O)[C@H]2c1cccc(OCCO)c1`, the composite z-score was 3.3 in experiment [1]; 1.03 in experiment [2]; 0.27 in experiment [3]; 0.56 in experiment [4]; 1.38 in experiment [5]; 1.43 in experiment [6]. The composite z-score in [8] was 1.49; in experiment [9], 0.552; in experiment [11], 0.0465; in [16], 0.0555; in [17] it was -0.128; in [18] it was 1.14. The composite z-score was found to be 0.719 in [19] and 1.77 in experiment [20]. Further, the z-score in experiment [7] was 0.849; in [10] it was -1.91 (inactive); in [12], -0.333 (inactive); in experiment [13], -0.965 (inactive); in experiment [14], 0.692 (inactive); in [15] it was 0.321 (inactive).
